High-throughput results (PubChem)
Compounds with a hit are over-represented: about 7.8% of the library has one in this group of screens.
Lassa entry inh: blocks Lassa virus binding to or entry into cells; Lassa virus pseudotype entry inhibition, cell reporter; Potency, µM (highest dose often 37.9 µM), for the others: at the highest dose activity change, negative = inhibition, most hits filed as inhibitors; actives 1.2% (n = 300,000); calls by dose curve; tested in HEK293 cells; also: potency is read from the fitted curve at half-maximal effect; nearly all actives have a fitted effect of over 50% in size
VACV mCherry inh: vaccinia inhibition (mCherry reporter); actives 0.63% (n = 310,000); Vaccinia virus mCherry reporter infection, fluorescence; Potency, µM (series often up to 36.5 µM), for inactives: top-dose activity change, negative = inhibition, hits mostly inhibitors; calls by dose curve; tested in A549 cells; also: potency is read from the fitted curve at half-maximal effect; nearly all actives have a fitted effect of over 35% in size
Vaccinia Venus: inhibitors of vaccinia virus (Venus reporter) | Vaccinia virus Venus reporter expression, fluorescence | Potency, µM (top dose mostly 36.5 µM), without a hit: at the highest dose activity change, negative = inhibition, hits mostly inhibitors | actives 0.46% (n = 330,000); calls by dose curve; tested in A549 cells; also: potency is read from the fitted curve at half-maximal effect; nearly all actives have a fitted effect of over 30% in size
MARV entry inh: blocks Marburg virus binding to or entry into cells. actives 1.8% (n = 300,000). Marburg virus pseudotyped entry inhibition, cell reporter. Potency, µM (titrated, usually from 37.8 µM), without a hit: top-dose activity change, negative = inhibition, usual class: inhibitors; calls by dose curve; tested in HEK293 cells; also: potency is read from the fitted curve at half-maximal effect
HCV inh: inhibitors of hepatitis C virus infection. actives 3.4% (n = 340,000). Huh7.5.1 HCVcc-Cre infection, luciferase reporter, 44 h. Potency, µM (series often up to 41.8 µM), for the others: at the highest dose activity change, negative = inhibition, actives largely listed as inhibitors; active = well fitted inhibition curve with a large enough effect; inconclusive = small, poorly fitted or top-dose-only effect, or another doubt; inactive = no such curve, though single readings can be large or run the other way; also: potency is read from the fitted curve at half-maximal effect
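Cells seeded at 1,000/well and cultured 4 h, then compounds added followed by HCVcc-Cre virus (~0.5 moi). After 44 h further culture, luciferase substrate was added, plates held 15 min at room temperature, and luminescence read for 15 sec.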
HCMV antiviral: human cytomegalovirus inhibition; actives 4.5% (n = 410,000); AID 1259415; activity change, negative = inhibition, % at 57.5 µM; HFF cells, HCMV-luciferase reporter, 72 h; active compounds read low; in the data active = activity change below about -60%; inconclusive = no clear call, values can overlap the other calls; inactive = above about -39%
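After 16 h attachment at 37C, HFF cells received test compound and HCMV-luciferase (1 PFU/cell); reporter luminescence read 72 h later, data normalized against buffer-only and known inhibitor Salinomycin.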
* hit, by the source's call; ? = inconclusive; . = no result given; [ ] = another dose, or the depositor's remark. % is scaled to controls: 0 for no effect and ±100 for the full control effect.

SMILES | Lassa entry inh | VACV mCherry inh | Vaccinia Venus | MARV entry inh | HCV inh | HCMV antiviral
CCOc1ccc(C(=O)Nc2cc(-c3nc4ccccc4[nH]3)ccc2Cl)cc1[N+](=O)[O-] | ? | -22.2% | ? | 8.91µM* | ? | -85.3*
CCN1CCCC1CNC(=O)c1cnn(-c2nccc(-c3ccco3)n2)c1C1CC1 (stereo not given) | . | -0.4% | -12.5% | . | . | .
CCN(CC)c1ccc(/C=N/NC(=S)NCc2ccc(OC)cc2)cc1 | 3.66µM* | -22.7% | -4.7% | ? | ? | 15.6
COC(=O)C1=C(C)N(Cc2cccc(C(F)(F)F)c2)C(=NCc2ccc(C(F)(F)F)cc2)NC1c1ccc(F)cc1 (stereo not given) | . | . | . | . | . | -101.0*
CCOC(=O)CSc1nc(N)c(C#N)c(-c2cccs2)c1C#N | 24.9% | -15.9% | -14.6% | ? | -19.0% | -5.4
CCN(CC)CCCNC(=O)c1ccc(C)c(NC(=O)C2=C(C)OCCS2)c1 | . | . | . | . | 7.9% | ?
O=C(C[n+]1ccccc1)c1cccc([N+](=O)[O-])c1 | . | -11.7% | -5.1% | . | . | .
CCCCn1c(CN(C)Cc2ccccc2)nc2c1c(=O)n(C)c(=O)n2C | -17.9% | . | . | ? | 11.2µM* | ?
CC(Nc1nc(-c2ccc(F)cc2)cs1)c1nc2cc(Cl)c(N3CCCCC3)cc2n1CCCO (stereo not given) | . | ? | ? | . | ? | -65.4*
CCCOc1ccc(N2C(=O)CC(NCc3cccs3)C2=O)cc1 (stereo not given) | -4.9% | . | 11.2µM* | -0.4% | 9.0% | 11.3
O=C(NCCN1CCOCC1)c1cnn(-c2nccc(-c3ccccc3F)n2)c1C1CC1 | . | -1.4% | ? | . | . | .
COc1ccc(-c2nsc(NC(=O)c3oc4cc(C)c(C)cc4c3C)n2)cc1 | 0.3%[46.1 µM] | -5.0% | -2.2% | -4.3%[46.1 µM] | . | ?
COc1ccc(CCNC(=O)c2cc(C3CC3)nc3c2cnn3C(C)C)cc1 | . | . | . | . | 10µM* | -28.9
c1ccc(-c2nnc(-c3ccccn3)nc2NC2CCCCC2)cc1 | 5.01µM* | 3.55µM* | ? | 3.55µM* | 1.58µM* | -100.3*
COc1ccc(N(C(=O)c2cnccn2)C(C(=O)NC2CCCCC2)c2ccc(Cl)cc2)cc1 (stereo not given) | 2.5% | -12.0% | -2.6% | 0.5% | -10.6% | ?
O=C(O)CSc1nc2ccccc2nc1N1CCCCC1 | -12.3%[46.1 µM] | 0.1% | -5.8% | 2.0%[46.1 µM] | . | -10.6
Cc1ccc2ncnc(Nc3cccc(C(=O)O)c3)c2c1 | -4.2% | -3.0% | 1.6% | 13.3%[46.1 µM] | -2.2% | -2.8
Cc1cc(OCC(=O)Nc2sc3c(c2C(N)=O)CCCC3)ccc1C(C)C | -1.9%[46.1 µM] | 1.8% | 2.1% | . | . | -14.2
CSc1ccc(Cn2c(C)c(C(=O)NCc3cccc(C)c3)sc2=O)cc1 | . | -14.6% | -12.6% | . | . | -66.9*
O=C(Cc1ccc(Cl)cc1)Nc1ccc2oc(=O)ccc2c1 | -13.5% | -23.0% | -15.8% | -12.8%[46.1 µM] | ? | -64.2*
O=C(Nc1sc2c(c1C(=O)O)CCCC2)c1ccc(Cl)cc1 | 7.94µM* | -8.6% | -27.1% | 6.31µM* | ? | 16.9
COC(=O)c1sc(N)c(C(=O)OC)c1Cn1ncc(Cl)c(Cl)c1=O | ? | ? | -8.8% | ? | 11.2µM* | 45.5
CCN(CC)CCCNC(=O)c1ccc2c(c1)NC(=O)C(CS(=O)(=O)Cc1cccc(Br)c1)N2 (stereo not given) | 19.8%[46.1 µM] | 9.0% | 18.8% | . | . | 39.2
C/C(=N\Nc1nc(N)cc(Cl)n1)c1ccc(Cl)c(Cl)c1 | 4.1% | -20.2% | -19.5% | -1.2%[46.1 µM] | 11.2µM* | -38.7
O=C(N/N=C/c1cccs1)c1cccc(NC(=O)c2ccc(Cl)cc2)c1 | ? | . | . | 4.2% | 1.0% | -97.1*
CCOC(=O)COc1ccc2c(C#N)c3ccccn3c2c1 | -0.7% | . | . | 3.0% | -18.5% | -31.7
CCc1cc(=O)oc2c(C)c3c(cc12)CN(CCc1ccccc1)CO3 | 1.4%[46.1 µM] | -3.2% | 2.9% | 8.0%[46.1 µM] | . | 3.0
COc1ccc(Br)c(Cn2c(C)c(C(=O)N(C)Cc3ccc(F)cc3)sc2=O)c1 | . | 1.0% | -1.7% | . | . | -85.0*
O=C(Cn1c(=O)oc2cc(S(=O)(=O)N3CCCC3)ccc21)NCc1ccc(Cl)cc1 | -15.5%[46.1 µM] | -20.1% | -10.4% | ? | . | -18.5
